Shown is part of a subset that was picked to be rich in hits.
Pf Dd2 growth = qHTS Primary assay for Inhibitors of Plasmodium falciparum Dd2 growth in vitro. P. falciparum Dd2 growth, SYBR Green, 72 h. Potency, µM (highest dose often 28.9 µM), actives largely listed as inhibitors. hit rate 4.3% among 120,000; active = well fitted inhibition curve with a large enough effect; also: nearly all actives have a fitted effect of over 65% in size
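Readout: SYBR Green fluorescence, 485 nm excitation, 535 nm emission, after ~16 h lysis at 37C. Before that, Dd2-infected red cells (2.5% hematocrit) grew 72 h with compound, 29 uM top final concentration.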
Of the large screens only hits and unclear results are named; the others gave an inactive call.

Cc1ccc2nc(C3CCN(Cc4cccs4)CC3)[nH]c(=O)c2c1	none
O[C@@H]1CC(CNCc2ccc(F)cc2)(COc2ccc(C(F)(F)F)cn2)C[C@@H]1O (some centres undefined)	Pf Dd2 growth 4µM
O=c1[nH]c(C2CCCN(Cc3ccc(C(F)(F)F)cc3)C2)nn1-c1ccccc1 (centres undefined)	none
O=C1CCN(CC2CC2)CCCC(c2nc(-c3cccnc3)no2)CCN1 (centres undefined)	none
O=C(Nc1cccc(-c2nnc3n2CCCC3)c1)c1nccc2ccccc12	Pf Dd2 growth 4.47µM
O=C(NC1CCN(Cc2ccccc2)CC1)c1ccc(Cn2c(=O)c3ccccc3n(Cc3ccccc3)c2=O)cc1	none
Cc1ccc(C2Cn3nnc(-c4noc(COc5ccc(F)cc5)n4)c3CO2)cc1 (centres undefined)	none
O=C(c1cccc(=O)[nH]1)N1CCCC(c2n[nH]c(=O)n2-c2ccccc2)C1 (centres undefined)	none
O=C1COc2ccc(-c3ccccc3F)nc2CN1CCOc1ccccc1	none
CCN1c2cc(C(=O)N3CCN(C4CCCCC4)CC3)ccc2C(=O)N2CCCCC21 (centres undefined)	none
CCOc1ccccc1CN1C[C@@H](CO)[C@H](NC(=O)C2CC2)C1	Pf Dd2 growth 7.9µM
COc1cccc(Nc2ncc3c(n2)C(C)(C(=O)Nc2nc(C)cs2)CC3)c1 (centres undefined)	none
Cc1nc(C)c(C(=O)N2CCC(Cc3nc(C4CC4)n[nH]3)CC2)s1	none
O=C1Nc2ccccc2C12CN(Cc1cncs1)C2	none
COCc1nc2nc(-c3ccccc3)c(-c3ccc(O)c(F)c3)cc2n1C	none
CCc1ccc(Nc2nc(-c3cc4cccc(OC)c4oc3=O)c(CC)s2)cc1	Pf Dd2 growth 11µM
FC(F)(F)CN1C2CCC1CN(c1ccccn1)C2	none
COc1ccc(-c2ccc3c(N)c(C(=O)Nc4ccc(C(F)(F)F)cc4)sc3n2)cc1OC	none
COc1ccccc1CN1CCc2nc(C(=O)Nc3ccc(Cl)cc3)oc2CC1	none
CN1CCN(Cc2nc(C3(O)CCN(Cc4ccccc4)CC3)cs2)CC1	none
CCn1ncc(N2CCCC(CC(=O)NCc3cccc(Cl)c3)C2)cc1=O (centres undefined)	none
CCOc1ccccc1CN1CCC2(CCN(C(=O)C3CCCC3)CC2)Oc2ccccc21	none
COc1ccccc1C(=O)N1CC(Oc2ccc(-c3nc(C)no3)cc2)C1	none
O=C(c1ccc(Cl)cc1)N1C[C@@H](CO)[C@H](c2nc(C3CC3)no2)C1	none
Cc1nc([C@H]2CCN(Cc3ccccc3)C[C@H]2NC(=O)C2CCOCC2)n[nH]1	none
CN(C)c1nc2c(c(=O)[nH]1)CCN(Cc1ccccc1Br)CC2	Pf Dd2 growth 1.1µM
CC(C)C12CN3CC(C(C)C)(CN(C1)C3c1ccccn1)C2=O (centres undefined)	Pf Dd2 growth 8.9µM
CN1C(=O)c2cccn2CC1CNS(=O)(=O)Cc1ccccc1 (centres undefined)	none
Cn1ncc2c(C(=O)NCc3ccc(F)cc3)cc(-c3ccc([S+](C)(=O)[O-])cc3)nc21	none
CCOCC(=O)N1CCC(O)(c2ccccc2)[C@H](N2CCCC2)C1 (some centres undefined)	none
CCc1ccc(NC(=O)Cn2ccn3nc4c(c3c2=O)CC(C)CC4)cc1 (centres undefined)	none
CN(C)CC(=O)N1Cc2ccccc2CC2(CCN(CC3CCNCC3)C2)C1 (centres undefined)	none
CCOc1ccc(-c2cn3c(n2)sc2cc(C(=O)NCCc4ccc(OC)c(OC)c4)ccc23)cc1	Pf Dd2 growth 3.55µM
COCCn1nnnc1C1CC2(CCOCC2)C(=O)N1Cc1ccc(Cl)cc1 (centres undefined)	none
COc1cccc(C2CC(=O)Nc3cc4c(cc32)OCO4)c1OC(C)C (centres undefined)	none
Cc1ccc(C2(O)CCN(c3cc(C(F)(F)F)ccn3)CC2)nc1	none
CC(=O)N1CCC(N2CCC([C@@H]3CNC[C@H]3CO)CC2)CC1	none
CCCNC(=O)c1nnn2cc(C)[nH]c(=O)c12	none
COc1cccc(NC(=O)NC[C@@H]2C=C(C)[C@H](CC(=O)N3CCN(c4ccccn4)CC3)C[C@H]2C(C)C)c1	Pf Dd2 growth 13µM
CSCC(=O)N[C@H]1CCN2C(=O)c3cc(-c4ccccc4)ccc3NC(=O)[C@H]12	none
CCOc1ccc(-n2c(C)nc3cc(C(=O)NCCC4=CCCCC4)ccc32)cc1	none
COc1ccc(S(=O)(=O)c2cn(C)c3ccc(C)cc3c2=O)cc1	none
CC1=C[C@@H](CN2CCN(c3ccccc3)CC2)[C@H](C(C)C)C[C@H]1Cc1nnc(-c2cncn2C)o1	Pf Dd2 growth 3.98µM
CCN(CCNC(=O)c1cc2c(s1)CN(C1CC1)C2)c1cccc(C)c1	none
COc1ccc(NC(=O)COc2ccc(-c3nnc4n3CCCC4)cc2)cc1OC	Pf Dd2 growth 8.9µM
Cc1ccc(-c2nnc(Nc3cccc(Cl)c3)c3ccccc23)cc1S(=O)(=O)NCC1CCCO1 (centres undefined)	Pf Dd2 growth 10µM
O=C(Nc1cccc(Cl)c1)C1CCCN1c1nc2ncccc2o1 (centres undefined)	none
COC(C)(C)C(=O)N1CCN(c2nc(-c3ccccc3)nc3c2CCC3)CC1	none
CN(CC1CCOCC1)S(=O)(=O)Cc1cccc(Cl)c1	none
CCc1noc(-c2nc(-c3cccc(F)c3)no2)n1	none
Cc1cn2nnc(C(=O)N3CCC(C(=O)NCc4ccccc4Cl)CC3)c2c(=O)[nH]1	none
COc1ccccc1CCC(=O)N1CC[C@@H]2[C@@H](CCC(=O)N2CCN)C1	none
COc1ccccc1CN1CCc2c(n(CCOc3ccccc3)n(-c3ccccc3)c2=O)C1	none
COc1ccc(-c2onc(C)c2C(=O)N(C)Cc2cc(OC)c(OC)c(OC)c2)cc1	Pf Dd2 growth 10µM
O=C1NCCCCCN(C(=O)CN2CCCC2=O)[C@H]2CCC[C@@H]12	none
O=c1c2sc3ccccc3c2n(Cc2cccc(Cl)c2)c(=O)n1Cc1ccc(F)cc1	none
Fc1ccc(Nc2cc3c(cn2)CN(Cc2ccncc2)CCN3)cc1Cl	Pf Dd2 growth 7.1µM
O=C(N1CCCCC1)N1CCN([S+](=O)([O-])c2ccc(Cl)nc2)C(=O)C1	none
COc1ccc(C2Cn3nnc(-c4nc(-c5ccc(F)cc5)no4)c3CO2)cc1 (centres undefined)	none
CCn1c2ccccc2c2cc(CN3CCN(Cc4cc(OC)c(O)c(OC)c4)CC3)ccc21	Pf Dd2 growth 11µM
CC(C)=CCn1c(-c2cc(C)oc2C)cn2cc(C(=O)N3CCCC3C)nc2c1=O (centres undefined)	Pf Dd2 growth 8.9µM
C=CCNC(=O)C(NC(=O)c1cccc(OC)c1)C1CCN(C(=O)C2CCCC2)CC1 (centres undefined)	none
CC(=O)NC1(C)CCN(Cc2cnc(-c3cccc(F)c3)s2)CC1	none
O=S(=O)(N[C@H]1[C@H](O)[C@H](O)C[C@@H]1c1cncnc1)c1ccc(C(F)(F)F)cc1	none
Cc1ncoc1C(=O)N1CCCC1C(=O)Nc1cccc(-c2ccc(F)cc2)c1 (centres undefined)	none
COC[C@@H]1CN(C(=O)c2ccc3ccccc3n2)C[C@H]1c1nc(C)no1	none
C[C@@H](NCc1cccc(Cl)c1)c1onc(-c2ccc(F)cc2)c1C(=O)O	none
c1cncc(-c2cc(-c3cccc(N4CCOCC4)c3)cn3cncc23)c1	none
CCOC(=O)c1ccc2c(c1)N(CC(=O)Nc1cc(F)ccc1F)C(=O)c1ccccc1S2	none

High-throughput results deposited in PubChem BioAssay by National Center for Advancing Translational Sciences (NCATS).
